Assay outcomes as filed in PubChem BioAssay.
Most compounds without a hit are left out; they make up all but 6.5% or so of the library.
VACV Venus inh = qHTS for Stage-Specific Inhibitors of Vaccinia Orthopoxvirus: Venus Reporter Primary qHTS; Potency, µM (highest dose often 36.5 µM), without a hit: top-dose activity change, negative = inhibition, usual class: inhibitors; actives 0.46% (n = 330,000); Vaccinia virus Venus reporter expression, fluorescence; AID 720580, 2013; calls by dose curve; tested in A549 cells; further: potency means the concentration at half of the fitted maximal effect; nearly all actives have a fitted effect of over 30% in size
Marburg entry inh = qHTS for inhibitors of binding or entry into cells for Marburg Virus | Marburg virus pseudotyped entry inhibition, cell reporter | Potency, µM (doses to about 37.8 µM), for inactives: at the top dose activity change, negative = inhibition, usual class: inhibitors | actives 1.8% (n = 300,000) | AID 540276, 2011; calls by dose curve; tested in HEK293 cells; further: potency means the concentration at half of the fitted maximal effect
Lassa entry inh = qHTS for Inhibitors of binding or entry into cells for Lassa Virus; Lassa virus pseudotype entry inhibition, cell reporter; Potency, µM (top dose mostly 37.9 µM), without a hit: at the highest dose activity change, negative = inhibition, hits mostly inhibitors; actives 1.2% (n = 300,000); AID 540256, 2011; calls by dose curve; tested in HEK293 cells; further: potency means the concentration at half of the fitted maximal effect; nearly all actives have a fitted effect of over 50% in size
FMDV antiviral = High Throughput Screening for Foot and Mouth Disease Virus Antivirals. actives 1.2% (n = 410,000). FMDV antiviral cell-based qHTS. AID 1159524, 2015. Potency, µM (titrated, usually from 57.9 µM), inactives show at the highest dose activity change, negative = inhibition, hits mostly inhibitors; calls by dose curve; tested in HEK293T cells; further: read-out not given here; potency means the concentration at half of the fitted maximal effect; nearly all actives have a fitted effect of over 45% in size
VACV mCherry inh = qHTS for Stage-Specific Inhibitors of Vaccinia Orthopoxvirus: mCherry Reporter Primary qHTS; actives 0.63% (n = 310,000); Potency, µM (top dose mostly 36.5 µM), for the others: at the highest dose activity change, negative = inhibition, actives largely listed as inhibitors; Vaccinia virus mCherry reporter infection, fluorescence; calls by dose curve; tested in A549 cells; further: potency means the concentration at half of the fitted maximal effect; nearly all actives have a fitted effect of over 35% in size
HCMV antiviral = qHTS Assay for inhibitors of the human cytomegalovirus (HCMV). activity change, negative = inhibition, % at 57.5 µM. AID 1259415, 2018. actives 4.5% (n = 410,000). HFF cells, HCMV-luciferase reporter, 72 h; hits give low values; in the data active means activity change below about -60%; inconclusive means no clear call, values can overlap the other calls; inactive means above about -39%
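Cell-based, HFFs, 1000 cells/well, 16 h 37C; cpds in DMSO + HCMV-luc, MOI 1 PFU/cell; 72 h 37C; OneGlo luminescence after 5 min RT; norm. to buffer vs Salinomycin 10uM.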
An asterisk follows results filed as active; i = inactive; ? = inconclusive; . = no result shown; ! = repeats disagree; [ ] = dose if it differs, or a comment. On the % scale 0 is the no-effect control and ±100 the full control effect.

SMILES | VACV Venus inh | Marburg entry inh | Lassa entry inh | FMDV antiviral | VACV mCherry inh | HCMV antiviral
Cc1cc(NC(=O)CCl)no1 | ? | ? | ? | ? | ? | -82*
COc1ccc(OC)c(Nc2ncnc3ccccc23)c1 | -14% | ? | 12% | 16% | -8% | -23
CCn1c(=O)c(C(=O)CN2c3ccccc3CC2C)c(N)n(Cc2ccccc2)c1=O (centres undefined) | -19% | ? | ? | -28% | -1% | -30
CSc1nc2ncncc2[nH]1 | 15% | -3%[46.1 µM] | -3%[46.1 µM] | 18% | -14% | -24
CC1CCCN(Cc2cccc(Oc3ccccc3)c2)C1 (centres undefined) | -19% | ? | -16% | . | i | -98*
COCCN1C(=O)c2[nH]nc(-c3ccccc3O)c2C1c1ccc(Cl)c(Cl)c1 (centres undefined) | -24% | -23%[46.1 µM] | ? | -11% | -29% | -15
O=C(CN1CCN(c2ccc(O)cc2)CC1)Nc1cc(S(=O)(=O)N2CCCCC2)ccc1Cl | -6% | -26%[46.1 µM] | -26% | 0% | -16% | -74*
CN(C)c1ccc(/C=C/c2ccnc3ccccc23)c(N)c1 | -14% | . | . | . | -24% | .
COc1cc(OC)c(OC)cc1CCC(C)NCCC(c1ccccc1)c1ccccc1 (centres undefined) | ? | . | . | -14% | ? | -60*
COc1ccc(Cn2c(C(=O)O)c(CNCc3ccccc3F)c3ccc(OC)cc32)cc1 | -7% | . | ? | 16% | -11% | -76*
CC1CCCN(c2ncnc3c2nc2n3CCCCC2)C1 (centres undefined) | 3% | . | 20%[46.1 µM] | 55% | 3% | 15
Cc1cccc(CCNC(=O)C2CCN(S(=O)(=O)c3ccccc3)CC2)c1 | -4% | -4%[46.1 µM] | -19% | -18% | -12% | -68*
COC(=O)C(c1ccccc1)(c1cn(C)c2cc(Br)ccc12)C(Nc1ccccc1)c1ccccc1 (centres undefined) | . | . | . | . | . | -7
CCOc1ccc(OCCCCn2ccnc2)cc1 | -15% | 16% | 7% | -8% | i | -61*
CN(C)CCCN(C(=O)c1ccc2c(c1)CCCC2)c1nc2ccc(F)cc2s1 | ? | ? | 16µM* | -6% | ? | -29
C[C@H](CO)N1C[C@H](C)[C@@H](CN(C)S(C)(=O)=O)Oc2ccc(NC(=O)Nc3ccc4c(c3)OCO4)cc2C1=O | -6% | . | . | 0% | -12% | 6
O=C(CC1SC(N2CCCCC2)=NC1=O)Nc1ccc(C(=O)NCCc2ccc(F)cc2)cc1 (centres undefined) | . | . | . | -21% | . | -8
CC(=O)NCCNC(=O)C1(C)Cc2c(-c3ccc(NC(C)=O)cc3)ccnc2O1 (centres undefined) | 2% | . | . | -16% | -3% | 10
COc1cc(Cl)c(NS(=O)(=O)c2ccc(-c3cnc(C4CC4)o3)cc2)c(OC)c1 | ? | . | ? | ? | ? | -76*
Cn1c(=O)oc2cc(S(=O)(=O)Nc3cccc4c3CCCC4)ccc21 | -6% | 0% | -4% | 9% | -23% | -91*
CC(c1ccco1)N(C(=O)C12CC3CC(CC(C)(C3)C1)C2)c1ccccn1 (centres undefined) | -3% | ? | 11µM* | 16% | . | 29
O=C(Cn1ncc(Cl)c(Cl)c1=O)c1ccc2c(c1)OCCO2 | -26% | ? | 13µM* | ? | ? | -81*
COc1ccc2c(c1)-c1nc(-n3ncc(C(=O)NC[C@@H]4CCCN5CCCC[C@H]45)c3C)ncc1CC2 | ? | . | . | -9% | 13µM* | .
CC(c1ccco1)N(C(=O)c1ccc(F)cc1)c1ccccn1 (centres undefined) | -2% | 12% | 7% | 7% | i | -27
CCOC(=O)OC[C@H]1O[C@H](C#Cc2ccc(C)cc2C)C=C[C@H]1OC(=O)OCC | . | 4%[14.2 µM] | . | . | . | .
SMILES | VACV Venus inh | Marburg entry inh | Lassa entry inh | FMDV antiviral | VACV mCherry inh | HCMV antiviral
CCOc1cc(C(=O)N2CC(=O)Nc3ccc(C)cc3C2c2ccccc2)cc(OCC)c1OCC (centres undefined) | -6% | ? | 21%[46.1 µM] | -9% | i | 36
CCC(=O)NC(=S)Nc1ccc(-c2nc3ccccc3s2)cc1 | -17% | -22%[46.1 µM] | -17% | 3% | . | 78
C[C@@H]1CN(Cc2ccc3c(c2)CN(Cc2coc4ccccc4c2=O)CCO3)C[C@H](C)O1 | -19% | . | . | 0% | -18% | .
CC1=CN2C(=N)/C(=C/c3ccc(C)o3)C(=O)N=C2S1 | -12% | 9% | 1.3µM* | ? | -12% | 68
CCOC(=O)c1ccccc1NC(=O)N(Cc1ccc(CC)cc1)Cc1cn[nH]c1-c1ccc(OC)cc1 | ? | ? | -2%[46.1 µM] | ? | ? | -63*
CN1CCN(c2cccc3c2S(=O)(=O)N[C@@H](Cc2ccccc2)CO3)CC1 | 1% | . | . | -14% | i | -16
Cc1[nH]c2ccc(C(=O)N3CCN(c4ccccn4)CC3)cc2c1C | . | . | . | -5% | . | 4
CC(C)(C)C(=O)N1CCN(c2ccc(NC(=O)c3ccc([N+](=O)[O-])o3)cc2)CC1 | ? | ? | ? | -8% | 11µM* | -99*
O=C(Nc1ccc(N2CCN(Cc3ccccc3)CC2)cc1)c1ccco1 | -12% | -23% | -7% | 6% | -7% | -82*
CC1(C(=O)O)CCC(C(N)=O)C1(C)C (centres undefined) | -8% | 15%[46.1 µM] | 19% | -11% | -10% | -25
CCC(=O)NC(=S)Nc1ccc(S(=O)(=O)NC2CCCCC2)cc1 | -9% | -2% | -8% | 51% | -19% | -11
CN1CCC(=C2c3ccccc3Sc3ccccc32)CC1 | ? | . | . | ? | ? | 3
COc1ccccc1C(=O)Nc1c(C(=O)NC(C)(C)C)oc2ccccc12 | -10% | . | 5%[46.1 µM] | 0% | 12% | -71*
COc1ccc(C(=O)Nc2nc3c(s2)CCc2cc(OC)ccc2-3)cc1 | -7% | ? | 12%[46.1 µM] | ? | -22% | -33
C[C@H]1[C@H](C)CC[C@]2(C(=O)O)CC[C@]3(C)C(=CC[C@@H]4[C@@]5(C)C[C@@H](O)[C@H](O)C(C)(C)[C@@H]5CC[C@]43C)[C@H]12 | 13µM* | 7% | 1% | 0% | ? | .
CC(C)=CCCC(C)=CCON=C1C[C@@H](O)[C@@H](O)[C@@H]2[C@H]3C(=O)N(C[C@@H]4CCCO4)C(=O)[C@@H]3CC[C@H]12 | . | 22%[14.2 µM] | . | . | . | .
O=C(/C=C\Nc1ccccc1Br)c1ccc2c(c1)OCO2 | -12% | 5.6µM* | . | -88% | -22% | -33
Cc1ccc(NC(=O)c2sc3nc4c(cc3c2N)CN(Cc2ccccc2)CC4)cc1 | ? | ? | 19%[46.1 µM] | -20% | ? | -63*
CCCOC(=O)c1cccc(Nc2nc(-c3cccnc3)nc3ccccc23)c1 | ? | 10µM* | ? | 25µM* | ? | 134
N/C(=N\OC(=O)/C=C/c1ccccc1Cl)c1cccnc1 | 3%[7.34 µM] | ? | -14% | 55% | -8%[7.34 µM] | 74
CNCCCCOc1ccccc1-c1ccccc1 | ? | 7.1µM* | ? | -14% | -22% | ?
